The source made the active and inactive calls. Calls follow the shape of the dose curve; as a rule, active = well fitted curve in the direction sought with a large enough effect; inconclusive = small, poorly fitted or top-dose-only effect, or another doubt; inactive = no such curve, though single readings can be large or run the other way.

A short description of this assay: Cellular Toxicity (caspase-3) BJ (AID 658). As to conditions: BJ fibroblasts, luminescence, normalized: DMSO 0%, staurosporine 100%; series mostly up to 91.7 µM. The text has this:
NIH Chemical Genomics Center [NCGC]
NIH Molecular Libraries Screening Centers Network [MLSCN]
National Institutes of Environmental Health Sciences [NIEHS]
National Toxicology Program [NTP]
We have developed a 1536-well cell-based assay for quantitative high throughput screening (qHTS) against a number of cell lines to determine in vitro caspase 3/7 activity of small molecules. This particular assay uses BJ cell line which is derived from normal human foreskin fibroblast.
NCGC Assay Protocol Summary:
The Caspase-Glo 3/7 assay (Promega) is a homogeneous method to measure caspase-3 and caspase-7 activities in cultured cells. The quantitation of caspase 3/7 activity is based on the cleavage of a peptide-aminoluciferin substrate. After caspase cleaves the substrate the free aminoluciferin is liberated and serves as the substrate of luciferase, which generates the light. The luminescent signal is proportional to amount of caspase 3/7 activity present.
Using the Caspase-Glo 3/7 assay, the amount of caspase 3/7 activity was measured in the BJ cell line with complete culture medium following compound treatment for 16 hours. The assay was performed in opaque white 1536-well plates. In the screen, staurosporine and tamoxifen were used as positive controls. Library compounds were measured for their ability to cause the activation of caspase 3/7 in the cell line, as reflected by an increase in luminescence signal, in a concentration-dependent manner. Data were normalized to the controls for basal activity (DMSO only) and 100% stimulation (10 uM staurosporine). AC50 values were determined from concentration-response data modeled with the standard Hill equation.
qHTS protocol for caspase 3/7 assay in the BJ cells
[Step] [Parameter] [Value] [Description]
1. Reagent; 5 uL; 1000 the BJ cells/well
2. Time; 5 hr; 37 °C incubation
4. Controls; 23 nL; Tamoxifen 0.23 uM to 100 uM & staurosporine 1.4 pM to 100 uM
5. Time; 16 hr; 37 °C incubation
6. Reagent; 5 uL; Caspase-Glo 3/7 reagent
7. Time; 1 hr; Room Temperature
8. Detection; Luminescence; Viewlux plate reader
Keywords: caspase 3/7, apoptosis, the BJ cell line, luminescence, NTPHTS, NTPHTS_NCGC, NIEHS, EPA, DSSTox, MLSMR, MLSCN, NIH Roadmap, qHTS, NCGC
For the molecule `C[N+](=O)[O-]`, the molecule was called inactive.
Turning to `O=C(O)C(Br)CBr` (stereo not given), the result was inactive.
With `CC(C)[C@]12CC(=O)[C@H](C)[C@H]1C2`, the result was inactive.
Regarding `CCCC[N+](=O)[O-]`, the call was inactive.
For `C=C(Cl)CCl` the value was “inactive”; for `C(CCOCC1CO1)COCC1CO1` (stereo not given), “inactive”; for `O=C(O)c1cc(Cl)ccc1Cl`, “inactive”.
Turning to `ClCc1ccccn1`, the molecule was classed as inactive.
As for `O=NN1CCCCC1`, the call was inactive.
Consider `C=CCCl`, for which the molecule was called inactive.
In the case of `CCCCC(=O)Cl`, the result was inactive.
For `CC(C)Br`, the molecule was classed as inactive.
For `CCOP(=S)(OCC)SCCSCC` the value was “inactive”.
Regarding `N#CC(Br)Br`, the call was inactive.
On to `Nc1ccc(Oc2ccc(N)cc2)cc1`, for which the outcome was inactive.
Turning to `Nc1ccc2ccccc2c1`, the outcome was inactive.
Take `Nc1c(Cl)cc([N+](=O)[O-])cc1Cl`: the outcome was inactive.
As to `CN(C)c1ccc(N=Nc2ccccc2)cc1`, the result was inactive.
On to `Cc1coc2c1CCC(C)C2` (stereo not given), for which the outcome was inactive.
For the molecule `CCC#N`, the molecule was called inactive.
The entry for `c1ccc(OCC2CO2)cc1` (stereo not given) is “inactive”; for `Nc1ncc([N+](=O)[O-])s1` it is “inactive”; for `O=C(O)C(Br)Br` it is “inactive”.
As for `CCCCCCCCCCCCCl`, the call was inactive.
For the molecule `Oc1c(Cl)cccc1Cl`, the molecule was classed as inactive.
On to `CC(C)CC(C)N` (stereo not given), for which the molecule was classed as inactive.
For `CC(C)(C)C(O)(CCc1ccc(Cl)cc1)Cn1cncn1` (stereo not given) the value was “inactive”; for `CN(C)C(=O)Cl`, “inactive”.
As for `ClC=CCl`, the outcome was inactive.
`CN(C)C(=O)Nc1ccc(Cl)cc1`: the molecule was classed as inactive.
Turning to `CC(C)OC(=O)Cc1ccccc1`, the result was inactive.
For `CCOC(=O)CC(SP(=O)(OC)OC)C(=O)OCC` (stereo not given), the molecule was classed as inactive.
For `[N-]=[N+]=[N-]` the value was “inactive”.
Regarding `N#CC(O)c1ccccc1` (stereo not given), the call was inactive.
With `O=[N+]([O-])c1ccccc1O`, the molecule was classed as inactive.
For `CCC(Cl)[N+](=O)[O-]` (stereo not given) the value was “inactive”; for `ClP(Cl)(Cl)(Cl)Cl`, “inactive”.
With `ClC(Cl)C(Cl)Cl`, the result was inactive.
Regarding `O=[N+]([O-])c1ccccc1-c1ccccc1`, the call was inactive.
For the molecule `COC(C)(C)C`, the call was inactive.

The record behind these values is PubChem BioAssay (NCATS).
